The text below walks through data of ChEMBL document CHEMBL1157539, “Thousands of chemical starting points for antimalarial lead identification” (Nature, 2010).

What all share (format): functional
In assay [1] the test system is Plasmodium falciparum. As to the kind of experiment: GSK_TCMDC: Inhibition of Plasmodium falciparum 3D7 in whole red blood cells, using parasite LDH activity as an index of growth. Test compounds present at 2uM.
The subject of assay [2] is Plasmodium falciparum. As to the kind of experiment: GSK_TCMDC: Inhibition of Plasmodium falciparum Dd2 in whole red blood cells, using parasite LDH activity as an index of growth. Test compounds present at 2uM.
A further assay concerns HepG2. Description: GSK_TCMDC: Percent inhibition of human HepG2 cell line. Test compounds present at 10uM.

By Inhibition is commonly meant the relative decrease from the control value, in per cent. Lower therefore signals a weak effect. Regarding `O=C(/C=C/c1ccc(Cl)c(Cl)c1)NCCCCCN1CCC(NC(=O)Nc2cc(Cl)ccc2Cl)CC1`, the Inhibition in the assay on Plasmodium falciparum [1] came to 99%; in the assay on Plasmodium falciparum [2], 31%; in the assay with HepG2, 99%.

As for `CC[C@H](NC(=O)c1c(CN2CCC(N3CCCCC3)CC2)c(-c2ccccc2)nc2c(Cl)c(O)ccc12)c1ccccc1.Cl`, the figures for the Inhibition in the assay on Plasmodium falciparum [1], in the assay with Plasmodium falciparum [2] and in the assay on HepG2 were 100%, 66% and 0%, respectively.

As for `Cl.NC(=O)c1cccc(Nc2nccc(Nc3ccc(Oc4cccc(Cl)c4)c(Cl)c3)n2)c1`, the values for the Inhibition in the assay with Plasmodium falciparum [1], with Plasmodium falciparum [2] and in the assay on HepG2 were 93%, 12% and 0%, respectively.

Consider `O=C(CCc1c[nH]cn1)Nc1cccc(-c2ccc(-c3nc4ccccc4[nH]3)s2)c1`, for which the Inhibition came to 92% in the assay on Plasmodium falciparum [1], 37% with Plasmodium falciparum [2] and 11% in the assay on HepG2.

As to `Cl.NC(=O)c1sc(-n2cnc3ccc(OCC4CCNCC4)cc32)cc1OCc1ccccc1C(F)(F)F`, the results for the Inhibition with Plasmodium falciparum [1], in the assay with Plasmodium falciparum [2] and with HepG2 were 100%, 62% and 18%, respectively.

`O=[N+]([O-])c1cccc(-n2nc(NCc3ccc(Cl)cc3)nc2-c2ccc(F)c(C(F)(F)F)c2)c1`: the values for the Inhibition in the assay with Plasmodium falciparum [1], with Plasmodium falciparum [2] and in the assay on HepG2 were 98%, 93% and 6%, respectively.

Regarding `N=C(N)NN=Cc1c[nH]c2ccc(-c3ccccc3)cc12.O=C(O)/C=C\C(=O)O`, the results for the Inhibition with Plasmodium falciparum [1], in the assay on Plasmodium falciparum [2] and in the assay on HepG2 were 84%, 61% and 15%, respectively.

With `O=c1cc(NCCCNCc2cc(Cl)c(Cl)cc2Cl)[nH]c2ccccc12`, the figures for the Inhibition in the assay on Plasmodium falciparum [1], in the assay with Plasmodium falciparum [2] and in the assay on HepG2 were 93%, 20% and 7%, respectively.

`CCc1c(C)c(C#N)c2nc3ccccc3n2c1NCc1ccco1`: the Inhibition in the assay with Plasmodium falciparum [1] is given as 99%; in the assay on Plasmodium falciparum [2] it was 90%; in the assay with HepG2, 0%.

`CCCCCN1CCCN(Cc2cccc(NC(=O)c3ccc(-c4ccccc4)cc3)c2)CC1.O=C(O)C(F)(F)F`: the Inhibition in the assay with Plasmodium falciparum [1] was 95%; with Plasmodium falciparum [2] it was 15%; in the assay with HepG2 it was 23%.

Regarding `COc1ccc(S(=O)(=O)N2CCCC(C)C2)cc1N1CCN(C(=O)c2ccc([N+](=O)[O-])o2)CC1` (centres undefined), the Inhibition is 94% in the assay with Plasmodium falciparum [1], 4% in the assay on Plasmodium falciparum [2] and 0% with HepG2.

Regarding `CN(C)Cc1cc(Nc2ccnc3cc(Cl)ccc23)ccc1O.Cl`, the Inhibition with Plasmodium falciparum [1] is 100%; in the assay on Plasmodium falciparum [2], 100%; in the assay with HepG2 it was 36%.

Take `N#Cc1cc(C(=O)Nc2ccccc2)c(N)nc1SCC(=O)NC(c1ccccc1)c1cccs1` (centres undefined): the figures for the Inhibition in the assay on Plasmodium falciparum [1], with Plasmodium falciparum [2] and in the assay with HepG2 were 98%, 100% and 34%, respectively.

Consider `COc1ccc(C2CCN(CCCCNC(=O)c3ccc(NC(=O)c4ccc(Cl)cc4)cc3)CC2)c(OC)c1.Cl`, for which the Inhibition with Plasmodium falciparum [1] was 100%; in the assay with Plasmodium falciparum [2], 95%; in the assay on HepG2, 32%.

For `Fc1ccc(-c2csc3ncnc(Cl)c23)cc1`, the Inhibition in the assay with Plasmodium falciparum [1] came out at 94%; with Plasmodium falciparum [2] it was 95%; in the assay on HepG2, 3%.

As for `COc1c(CN2CCCC2)cccc1-c1cc2c(-c3ccc(C(=O)O)c(C(C)C)c3)ccnc2[nH]1.O=C(O)C(F)(F)F`, the Inhibition with Plasmodium falciparum [1] stood at 99%; with Plasmodium falciparum [2], 98%; with HepG2, 56%.

On to `COc1ccc(NC(=O)Nc2cccc(-c3ccc(-c4nc5cc(C(F)(F)F)ccc5[nH]4)cc3)c2)cc1`, for which the values for the Inhibition in the assay on Plasmodium falciparum [1], with Plasmodium falciparum [2] and in the assay on HepG2 were 100%, 29% and 46%, respectively.

Turning to `Cl.Oc1ccc2c(c1NCC1CCCCC1)CCCC2`, the Inhibition came to 99% in the assay with Plasmodium falciparum [1], 99% in the assay on Plasmodium falciparum [2] and 11% in the assay with HepG2.

Consider `CC1CCCCN1CCCNc1ncc2c(-c3ccc(NC(=O)Nc4cc(C(F)(F)F)ccc4F)c(F)c3)nn(C)c2n1.O=C(O)C(F)(F)F` (centres undefined), for which the Inhibition in the assay with Plasmodium falciparum [1] is reported as 100%; in the assay on Plasmodium falciparum [2], 97%; with HepG2 it was 27%.

With `O=C(c1cc2c(s1)-c1cccc(Cl)c1SC2)N1CCN(c2ccncc2)CC1`, the Inhibition in the assay on Plasmodium falciparum [1] worked out at 94%; in the assay with Plasmodium falciparum [2], 36%; with HepG2, 45%.

As for `CCOC(=O)c1ccc(NC(=O)N[C@@H](Cc2ccccc2)C(=O)NC2CCN(Cc3ccc(O)cc3)C2)cc1` (some centres undefined), the Inhibition with Plasmodium falciparum [1] is listed as 95%; in the assay with Plasmodium falciparum [2], 2%; in the assay on HepG2, 7%.

As to `CCCN(CCC)CCCNc1ccc(C(=O)Nc2ccc(C(C)C)cc2)cc1[N+](=O)[O-]`, the Inhibition in the assay with Plasmodium falciparum [1] is given as 98%; with Plasmodium falciparum [2], 38%; in the assay on HepG2 it was 17%.

Turning to `CC1CN(c2ccc(NC(=O)c3cccs3)cc2)CCN1Cc1cccc(F)c1.O=C(O)C(F)(F)F` (centres undefined), the Inhibition with Plasmodium falciparum [1] came to 96%; in the assay on Plasmodium falciparum [2] it was 96%; in the assay with HepG2 it was 5%.

In the case of `COc1ccccc1C(=O)Nc1ccc(Nc2nc(C)cc(N3CCOCC3)n2)cc1`, the Inhibition was found to be 98% in the assay on Plasmodium falciparum [1], 22% in the assay on Plasmodium falciparum [2] and 28% with HepG2.

As to `CN1CCc2ccc(NC(=O)Nc3ccc(Cl)c(Cl)c3)cc2C1`, the results for the Inhibition with Plasmodium falciparum [1], with Plasmodium falciparum [2] and in the assay with HepG2 were 80%, 22% and 0%, respectively.

Take `O=C(O)C(F)(F)F.OC1CCCN(Cc2ccc(-c3ccc(-c4nc5ccccc5[nH]4)cc3)cc2)C1` (centres undefined): the Inhibition in the assay on Plasmodium falciparum [1] stood at 100%; with Plasmodium falciparum [2], 77%; in the assay with HepG2, 46%.

Take `COc1ccc(N2CCN(CCCCNC(=O)c3ccc(NC(=O)c4ccc(Cl)c(Cl)c4)cc3)CC2)c(OC)c1`: the results for the Inhibition with Plasmodium falciparum [1], in the assay with Plasmodium falciparum [2] and in the assay with HepG2 were 100%, 98% and 23%, respectively.

Regarding `Br.CN1C(=O)C(=O)N(CCCCCONC(=N)N)C1=S`, the Inhibition with Plasmodium falciparum [1] is listed as 100%; in the assay on Plasmodium falciparum [2], 1%; in the assay with HepG2, 21%.
